From PubChem BioAssay (Tox21)
Inconclusive results are not listed. Entries that show only a call come without a potency. Unmarked numbers belong to inactive results. The source made the active and inactive calls. The call rests on the fitted dose curve; in most records, active means well fitted curve in the direction sought with a large enough effect in the repeat runs; inconclusive means weak or mixed curves; inactive means no such curve, though single readings can be large; an effect the other way counts as inactive or inconclusive.

Tests used:
[1] = A CellTox Green Cytotoxicity Assay to monitor cytotoxicity in HEK293 cells - 8 hour (AID 1224884); further: nearly all actives have a fitted effect of over 35% in size; further: potency means the concentration at half of the fitted maximal effect
How it was run: (§1)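 Dead-cell fluorescence measured kinetically: asymmetric cyanine dye, HEK293, 600 cells/well, 5 h settle, 23 nL cpd/DMSO, 37 C, reads 0–40 h every 8 h.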

[2] = qHTS RealTime-Glo MT Cell Viability Assay in HepG2 cells - 16 hour (AID 1224885); further: nearly all actives have a fitted effect of over 50% in size; further: potency means the concentration at half of the fitted maximal effect
How it was run: (§2)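 HepG2 suspension premixed with RealTime-Glo reagents is plated at 600 cells per well and left 5 h at 37 C/5% CO2. Compounds in DMSO then go in, and bioluminescence reflecting viable cell number is recorded over 40 h.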

[3] = qHTS RealTime-Glo MT Cell Viability Assay in HEK293 cells - 24 hour (AID 1224886); further: nearly all actives have a fitted effect of over 50% in size; further: potency means the concentration at half of the fitted maximal effect; on activity change, negative = cytotoxicity: top concentration of the series differs between compounds
How it was run: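 Reads taken at 0, 8, 16, 24, 32 and 40 h from the same wells. HEK293 cells (600/well) carried RealTime-Glo reagents from seeding, with compound added after a 5 h settle at 37 C.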

[4] = qHTS RealTime-Glo MT Cell Viability Assay in HEK293 cells - 8 hour (AID 1224887); further: nearly all actives have a fitted effect of over 50% in size; further: potency means the concentration at half of the fitted maximal effect; on activity change, negative = cytotoxicity: top concentration of the series differs between compounds
How it was run: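 600 HEK293 cells per well, dispensed already mixed with RealTime-Glo MT reagents. Compound dosing came 5 h later. The same wells were read for luminescence at 0, 8, 16, 24, 32 and 40 h of exposure at 37 C.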

[5] = A CellTox Green Cytotoxicity Assay to monitor cytotoxicity in HEK293 cells - 16 hour (AID 1224888); further: nearly all actives have a fitted effect of over 35% in size; further: potency means the concentration at half of the fitted maximal effect
How it was run: as §1

[6] = qHTS RealTime-Glo MT Cell Viability Assay in HepG2 cells - 0 hour (AID 1224889); further: nearly all actives have a fitted effect of over 50% in size
How it was run: as §2

[7] = A CellTox Green Cytotoxicity Assay to monitor cytotoxicity in HepG2 cells - 8 hour (AID 1224890); further: nearly all actives have a fitted effect of over 45% in size; further: potency means the concentration at half of the fitted maximal effect
How it was run: (§3)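 First, HepG2 cells (600/well) mixed with reagent were plated; second, after 5 h at 37 C they received compounds via pintool; third, fluorescence was measured at 0 h through 40 h at 8 h intervals.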

[8] = qHTS assay to identify small molecule antagonists of the estrogen receptor alpha (ER-alpha) signaling pathway using the BG1 cell line in the presence of 0.1 nM 17-beta-estradiol - cell viability counter screen (AID 1259241); further: nearly all actives have a fitted effect of over 40% in size; further: potency means the concentration at half of the fitted maximal effect
How it was run: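 CellTiter-Fluor read (30 min, 37C) on ER-alpha/ERE-luc VM7Luc4E2 cells; 22 hr compound treatment; agonist 0.1 nM E2 final; same-well multiplex.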

[9] = A CellTox Green Cytotoxicity Assay to monitor cytotoxicity in HepG2 cells - 32 hour (AID 1224883); further: nearly all actives have a fitted effect of over 50% in size; further: potency means the concentration at half of the fitted maximal effect
How it was run: as §3

[10] = qHTS assay to identify small molecule antagonists of the androgen receptor (AR) signaling pathway using the MDA cell line in the presence of 0.5 nM R1881 - cell viability counter screen (AID 1259242); further: nearly all actives have a fitted effect of over 45% in size; further: potency means the concentration at half of the fitted maximal effect
How it was run: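 qHTS format. MDA-kb2 (MMTV-luc, AR/GR responsive) + cpd + 0.5 nM R1881 final, 16 hr 37C/0% CO2 → CellTiter-Fluor 30 min → fluorescence intensity.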

With `CC1CCCCN1CCCOC(=O)c1ccc(OC2CCCCC2)cc1` (stereo not drawn) the Potency [1] was “inactive”, the Potency [2] was “inactive” and the Potency [3] was 16.9 µM (active). The Potency [4] was 10.7 µM (active), the Potency [5] was “inactive” and the Potency [6] was “inactive”. The Potency [7] was “inactive” and the Potency [8] was “inactive”.
For `CC(C)=CCCC(C)O` (stereo not drawn), the Potency [9] was “inactive”, the Potency [2] was “inactive” and the Potency [3] was “inactive”. The Potency [4] was “inactive”, the Potency [6] was “inactive” and the Potency [7] was “inactive”. The Potency [8] was “inactive” and the Potency [10] was “inactive”.
With `CCC(C)(C)c1cc(O)c(C(C)(C)CC)cc1O` the Potency [9] was 49 µM (active), the Potency [1] was “inactive” and the Potency [3] was 21.9 µM (active). The Potency [6] was “inactive” and the Potency [8] was “inactive”.
In the case of `C=CC(=C)CC/C=C(\C)CCC=C(C)C`, the cytotoxicity increase [1] is reported as 0.0594% [at 15.8 µM], the activity change, negative = cytotoxic [2] is reported as 1.17% [at 15.8 µM] and the activity change, negative = cytotoxicity [3] is reported as -7.54% [at 15.8 µM]. The activity change, negative = cytotoxicity [4] was -9.22% [at 15.8 µM], the activity change [5] was 2.36% [at 15.8 µM, hits give high values] and the activity change, negative = cytotoxicity [6] was 8.34% [at 15.8 µM]. For the same molecule, the cytotoxicity increase [7] was 2.8% [at 15.8 µM], the activity change, negative = cytotoxicity [8] was 2.52% [at 19 µM] and the viability change, negative = cytotoxic [10] was 2.29% [at 19 µM].
In the case of `CCCCCCOc1cc(C)c(O)c(C)c1C`, the Potency [9] is reported as 24.8 µM (active), the Potency [3] is reported as 15.7 µM (active) and the Potency [4] is reported as 14 µM (active). The Potency [5] was 44.2 µM (active), the Potency [6] was “inactive” and the Potency [7] was 35.1 µM (active). For the same molecule, the Potency [8] was “inactive” and the Potency [10] was “inactive”.
With `CC(C)(C)c1cc(CCC(=O)NCCCCCCNC(=O)CCc2cc(C(C)(C)C)c(O)c(C(C)(C)C)c2)cc(C(C)(C)C)c1O` the Potency [9] was “inactive”, the Potency [1] was “inactive” and the Potency [6] was “inactive”. The Potency [7] was “inactive”, the Potency [8] was “inactive” and the Potency [10] was “inactive”.
In the case of `CNCC[C@H](Oc1cccc2ccccc12)c1cccs1`, the Potency [9] is reported as 19 µM (active), the Potency [2] is reported as 23.9 µM (active) and the Potency [8] is reported as “inactive”. The Potency [10] was 26.6 µM (active).
For `Cc1ccc(CCn2c3c(c4cc(Cl)ccc42)CN(C)CC3)cn1`, the Potency [1] was “inactive”, the Potency [2] was “inactive” and the Potency [3] was 9.52 µM (active). For the same molecule, the Potency [7] was “inactive”, the Potency [8] was “inactive” and the Potency [10] was “inactive”.
For `CCOC(=O)[C@@](C)(N)Cc1ccc(O)c(O)c1`, the Potency [1] was “inactive”, the Potency [2] was “inactive” and the Potency [3] was “inactive”. The Potency [4] was “inactive”, the Potency [5] was “inactive” and the Potency [6] was “inactive”. The Potency [10] was “inactive”.
With `CC(=O)Oc1ccc(C2(c3ccc(OC(C)=O)cc3)C(=O)Nc3ccccc32)cc1` the Potency [1] was “inactive”, the Potency [2] was “inactive” and the Potency [3] was “inactive”. The Potency [4] was “inactive”, the Potency [5] was “inactive” and the Potency [6] was “inactive”. For the same molecule, the Potency [7] was “inactive” and the Potency [10] was “inactive”.
In the case of `COc1ccc(C#N)cc1`, the Potency [1] is reported as “inactive”, the Potency [2] is reported as “inactive” and the Potency [3] is reported as “inactive”. The Potency [4] was “inactive”, the Potency [5] was “inactive” and the Potency [6] was “inactive”. The Potency [8] was “inactive” and the Potency [10] was “inactive”.
In the case of `Cc1cc(=O)[nH]c(=O)[nH]1`, the Potency [1] is reported as “inactive”, the Potency [2] is reported as “inactive” and the Potency [3] is reported as “inactive”. For the same molecule, the Potency [4] was “inactive”, the Potency [6] was “inactive” and the Potency [7] was “inactive”. The Potency [8] was “inactive” and the Potency [10] was “inactive”.
In the case of `c1ccc(Nc2cccc3ccccc23)cc1`, the Potency [1] is reported as “inactive”, the Potency [2] is reported as “inactive” and the Potency [3] is reported as “inactive”. The Potency [6] was “inactive”, the Potency [7] was “inactive” and the Potency [8] was “inactive”. The Potency [10] was “inactive”.
For `Clc1ccc(C(Cn2ccnc2)OCc2c(Cl)cccc2Cl)c(Cl)c1` (stereo not drawn), the Potency [1] was “inactive”, the Potency [2] was “inactive” and the Potency [3] was 16.9 µM (active). For the same molecule, the Potency [5] was “inactive” and the Potency [8] was “inactive”.
With `CCN(CC)CCSC(=O)C(c1ccccc1)c1ccccc1` the Potency [1] was “inactive”, the Potency [2] was “inactive” and the Potency [3] was “inactive”. The Potency [6] was “inactive”, the Potency [7] was “inactive” and the Potency [8] was “inactive”. For the same molecule, the Potency [10] was “inactive”.
For `O=C(O)CCn1c2c(c3ccccc31)C[C@H](NS(=O)(=O)c1ccc(F)cc1)CC2`, the Potency [1] was “inactive”, the Potency [2] was “inactive” and the Potency [3] was “inactive”. The Potency [4] was “inactive”, the Potency [6] was “inactive” and the Potency [7] was “inactive”. The Potency [8] was “inactive” and the Potency [10] was “inactive”.
In the case of `C=C(C)C(=O)OCCC[Si](Cl)(Cl)Cl`, the Potency [1] is reported as “inactive”, the Potency [2] is reported as “inactive” and the Potency [3] is reported as “inactive”. The Potency [4] was “inactive”, the Potency [5] was “inactive” and the Potency [7] was “inactive”. The Potency [8] was “inactive”.
With `O=CC1CC1` the Potency [1] was “inactive”, the Potency [2] was “inactive” and the Potency [3] was “inactive”. For the same molecule, the Potency [4] was “inactive”, the Potency [6] was “inactive” and the Potency [7] was “inactive”. For the same molecule, the Potency [8] was “inactive” and the Potency [10] was “inactive”.
With `C=CC(C)(CCC=C(C)C)OC(=O)/C=C/c1ccccc1` (stereo not drawn) the Potency [1] was 38.9 µM (active), the Potency [2] was “inactive” and the Potency [3] was “inactive”. The Potency [4] was “inactive”, the Potency [5] was 27.5 µM (active) and the Potency [6] was “inactive”. The Potency [7] was 43.6 µM (active), the Potency [8] was “inactive” and the Potency [10] was “inactive”.
In the case of `c1cc(OCC2CO2)cc(OCC2CO2)c1` (stereo not drawn), the Potency [1] is reported as “inactive”, the Potency [2] is reported as “inactive” and the Potency [3] is reported as 24.4 µM (active). The Potency [4] was “inactive”, the Potency [5] was “inactive” and the Potency [6] was “inactive”. For the same molecule, the Potency [7] was “inactive”, the Potency [8] was “inactive” and the Potency [10] was “inactive”.
For `N#CSCSc1nc2ccccc2s1`, the Potency [1] was “inactive”, the Potency [2] was 43.6 µM (active) and the Potency [3] was 15.5 µM (active). The Potency [4] was 21.9 µM (active), the Potency [5] was “inactive” and the Potency [6] was “inactive”. The Potency [8] was “inactive”.
For `CCC(C)c1cc([N+](=O)[O-])cc([N+](=O)[O-])c1OC(=O)OC(C)C` (stereo not drawn), the Potency [1] was “inactive”, the Potency [2] was 49 µM (active) and the Potency [4] was 49 µM (active). For the same molecule, the Potency [5] was “inactive”, the Potency [6] was “inactive” and the Potency [7] was “inactive”. The Potency [8] was 38.6 µM (active).
With `CCN(CC)c1ccc(N)cc1` the Potency [1] was “inactive”, the Potency [2] was 50.3 µM (active) and the Potency [3] was 22.5 µM (active). The Potency [4] was 20 µM (active), the Potency [5] was “inactive” and the Potency [6] was “inactive”. For the same molecule, the Potency [7] was “inactive”, the Potency [8] was 17.7 µM (active) and the Potency [10] was 17.7 µM (active).
For `Cc1ccc(O)cn1`, the Potency [1] was “inactive”, the Potency [2] was “inactive” and the Potency [4] was “inactive”. For the same molecule, the Potency [5] was “inactive”, the Potency [6] was “inactive” and the Potency [7] was “inactive”. For the same molecule, the Potency [8] was “inactive” and the Potency [10] was “inactive”.
With `CC(COC(=O)c1ccccc1)OC(=O)c1ccccc1` (stereo not drawn) the Potency [1] was “inactive”, the Potency [2] was “inactive” and the Potency [3] was “inactive”. The Potency [4] was “inactive”, the Potency [6] was “inactive” and the Potency [7] was “inactive”. The Potency [8] was “inactive”.
